In PubChem BioAssay (NCI):
“And” between values parts separate entries of the source, which are not always exact repeats. Equal values may be shown once. This is part of a sample that, as a whole, favours compounds with a hit. Of some 83,000 tested, about 20% had one in any assay.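 Growth was measured after 48 h exposure to one concentration of compound in 96-well plates. Values under 10 count as active.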 The source made the active and inactive calls.

Each compound was assayed on HL-60(TB) leukemia (assay: NCI-60 one-dose screen, 48 h (100 = growth as untreated, 0 = no growth, -100 = all killed)). Details: 10 µM unless noted.
With `Nc1ccc(-c2nnc(SCc3ccc(O)c4ncccc34)o2)cc1` the growth was -5.84% (active). In the case of `COc1cc(-c2nc(SCc3ccc(C)cc3)[nH]c(=O)c2C#N)ccc1OCc1ccccc1`, the growth is reported as 137% (inactive). For `O=C(N/N=C/c1ccco1)c1[nH]c2ccc(Br)cc2c1-c1ccccc1`, the growth was -28.4% (active). With `CCCCCN1C(=O)/C(=c2\sc3n(c2=O)C2C(NN=3)N(CC)C(=O)N2CC)c2cccc(C)c21` (stereo not given) the growth was 11.9% (inactive). For `COc1cc(/C=C/C(=O)c2ccc(C(F)(F)F)cc2)ccc1Oc1nc(NCCO)nc(N2CCOCC2)n1`, the growth was 53.4% (inactive). For `COc1ccc2c(c1)c(-c1nnc(N)nc1-c1c[nH]c3ccc(F)cc13)cn2C`, the growth was -0.122% (active). With `O=C1[C@@H]2Cc3c([nH]c4ccccc34)[C@H](c3c(Cl)cccc3Cl)N2C(=O)CN1C1CCN(Cc2c(F)cccc2F)CC1` the growth was 109% (inactive). In the case of `O=C(N/N=C\c1ccc([N+](=O)[O-])cc1)c1ccc2nc(-c3ccc(Br)cc3)[nH]c2c1`, the growth is reported as 1.86% (active). In the case of `COCCOc1ccc2ncc(C#Cc3cncc(C(=O)Nc4ccc(CN5CCN(C)CC5)c(C(F)(F)F)c4)c3)n2n1`, the growth is reported as 16.7% (inactive). For `CCCCCCCCCC(=O)NC(C)(C)C(=O)N1CCC[C@H]1C(=O)N[C@@H](CC(C)C)C(=O)N[C@@](C)(CC)C(=O)N[C@@H](CCC(N)=O)C(=O)N[C@H](CCC(N)=O)C(=O)NC(C)(C)C(=O)NC(C)(C)C(=O)N[C@@H](CCC(N)=O)C(=O)N[C@H](CC(C)C)C(=O)N[C@H](CO)CC(C)C`, the growth was -76.7% (active) and -39.4% (active).
